# Compound activity as filed in PubChem BioAssay.
# MRP resist rev: MRP-mediated drug resistance reversal; 85,000 tested, 0.04% active; H69AR cells + 2 uM doxorubicin, CellTiter-Glo, 72 h; AID 602; differential viability (reversal), % at 10 µM;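 active = viability drop by adding the cancer drug above about 55%, with treated viability meeting a 40% cutoff, limit read from the data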;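 note: viability without doxorubicin minus viability with 2 µM doxorubicin for each compound; larger differential means the compound sensitizes cells more to doxorubicin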
# Smad3 inh: Smad3 (human) transcription factor binding inhibition | 88,000 tested, 0.29% active | TR-FRET Smad3/Dy647-FoxH1 peptide binding, europium anti-His | AID 630 | inhibition, % at 25 µM;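 active = compounds that reduce the energy-transfer binding signal between the protein and its labelled peptide by more than half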;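 note: 0% = Smad3 plus labelled peptide maximal FRET and 100% = peptide-only background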
# Target sequence (P84022 whole entry, looked up): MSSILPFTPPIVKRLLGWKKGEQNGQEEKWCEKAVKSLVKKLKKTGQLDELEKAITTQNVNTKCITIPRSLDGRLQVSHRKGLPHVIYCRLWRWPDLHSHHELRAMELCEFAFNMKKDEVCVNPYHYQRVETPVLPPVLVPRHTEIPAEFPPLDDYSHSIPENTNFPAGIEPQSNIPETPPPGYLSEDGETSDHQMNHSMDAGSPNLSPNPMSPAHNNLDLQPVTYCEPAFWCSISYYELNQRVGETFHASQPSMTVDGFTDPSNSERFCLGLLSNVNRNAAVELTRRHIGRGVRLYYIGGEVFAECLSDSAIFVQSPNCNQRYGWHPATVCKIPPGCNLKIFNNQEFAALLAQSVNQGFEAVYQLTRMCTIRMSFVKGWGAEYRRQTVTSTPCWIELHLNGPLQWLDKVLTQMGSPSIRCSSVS
# ERa SRC1 pot: enhances coactivator binding to human estrogen receptor alpha | AID 639 | coactivator binding (% of control), % at 25.6 µM | TR-FRET ERalpha-LBD/SRC-Cy5 coactivator binding, 2 h; 100 = basal binding, no effect | 86,000 tested, 1.3% active; in the data active = activity above about 200%;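 note: binding measured in presence of low estradiol as agonist stimulus; 0% = peptide alone without receptor and 100% = receptor with peptide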
# MRP1 act: activators of MRP-1; H69AR cells + doxorubicin, viability rescue, CellTiter-Glo; viability increase, % at 10 µM; 140,000 tested, 0.61% active;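 active = viability gain under doxorubicin at or above a set limit, the compound median plus 3 SD, cut at about 4.7% in these data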;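 note: MRP-1 overexpressing cells given doxorubicin 25 µM after compound pretreatment; 18-22 h compound pretreatment then 72 h with doxorubicin before readout; 0% = doxorubicin-only wells and 100% = vehicle-treated cells without doxorubicin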
# ERa coact inh: ER-alpha (human) coactivator binding inhibition; P03372; TR-FRET ER-alpha LBD / SRC-1 peptide, estradiol-bound; inhibition, % at 25.6 µM; 86,000 tested, 1.7% active; AID 629; in the data active = inhibition above about 50%;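 note: 0% = receptor plus peptide control and 100% = peptide only without receptor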
# ERb SRC1 inh: blocks coactivator binding to human estrogen receptor beta; inhibition, % at 25.6 µM; TR-FRET ER-beta LBD / SRC1-Cy5 peptide binding; receptor agonist-loaded with 1 µM estradiol; AID 633; 86,000 tested, 1.3% active;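 active = compounds whose percent inhibition of the receptor-coactivator binding signal exceeds about 50% in the single-dose screen, limit read from the data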;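 note: 0% = receptor plus peptide wells without compound and 100% = peptide-only wells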
# Active calls of the source: *; i = inactive; . = no result given; [ ] = dose if it differs, or a comment. Hits are enriched below; roughly 2.8% of the tested compounds scored in any of these assays.
SMILES,MRP resist rev,Smad3 inh,ERa SRC1 pot,MRP1 act,ERa coact inh,ERb SRC1 inh
CCc1ccc(C2=NNC(=Nc3cccc(S(=O)(=O)N(C)C)c3)SC2)cc1,.,.,.,-5,.,.
Cc1ccc2[nH]c(=S)cc(C)c2c1,-8,18,83,-1,16,60*[fluorescence artefact?]
Cn1c(=O)cc(SCC(=O)NCCC2=CCCCC2)c2ccccc21,.,.,.,1,.,.
O=C(COC(=O)c1ccc(S(=O)(=O)N2CCOCC2)cc1)Nc1nc(-c2ccccc2)cs1,-3,9,139,0,26,35
O=C1C(Cl)=C(Nc2ccccc2O)C(=O)N1c1ccccc1,-10,6,60,-4,54*[fluorescence artefact?],23
O=C(CN1CCN(C/C=C/c2ccccc2)CC1)Nc1cc([N+](=O)[O-])ccc1Cl,.,.,.,-4,.,.
CCn1c(=N)c(C(N)=O)cc2c(=O)n3cccc(C)c3nc21,2,1,65,.,50*,37
CCNc1ccc(Br)cc(C(=O)/C=C/c2c(Cl)cccc2Cl)c1=O,-1,8,95,-9,75*[fluorescence artefact?],72*[fluorescence artefact?]
CN1CCN(S(=O)(=O)c2ccc3ccccc3c2)CC1,2,3,130,-3,-5,-7
COc1ccc(S(=O)(=O)N2C3CCC2CC(NC(=O)NC2CCCCC2)C3)cc1 (stereo not given),-7,-12,79,-2,1,7
Cc1cccc(-n2ncc3c(N4CCCC4)ncnc32)c1,-15,1,96,-1,1,2
CCOC(=O)c1[nH]c2ccc(Cl)cc2c1NC(=O)c1nonc1C,12,-17,221*[fluorescence artefact?],-3,14,10
Cc1cc2oc(=O)cc(CN3CCOCC3)c2cc1C,16,9,104,-3,-14,-16
Cc1cnn(-c2ccc3nnc(-c4ccc(Cl)cc4)n3n2)c1,12,1,329*[fluorescence artefact?],-5,26,29
N=C1C(c2ccccc2)=C(O)CN1c1cccc(S(=O)(=O)Nc2cccc(C(F)(F)F)c2)c1,.,.,.,3,.,.
N#C/C(=C(\O)Cc1ccccc1)c1nc2ccccc2[nH]1,-16,-2,409*[fluorescence artefact?],-3,11,21
CN1C(=O)CC(C(=O)O)SC1=Nc1cc(Cl)c(O)c(Cl)c1 (stereo not given),-6,8,43,-2,43,54*
CCn1c(=NC(=O)c2ccc(S(=O)(=O)N3CCOCC3)cc2)sc2cccc(OC)c21,.,1,261*[fluorescence artefact?],-3,30,40
CCC(C)n1cnc2c(c1=O)c1nc3ccccc3nc1n2Cc1ccc2c(c1)OCO2 (stereo not given),18,20,123,-2,2,11
O=C(NCc1ccccc1Cl)c1ccc2nc[nH]c2c1,.,.,.,-1,.,.
CCCCn1nnc(NC(=S)NC(=O)c2cccs2)n1,.,.,.,8.8*,.,.
CCOc1ccc(NC(=O)c2cc3cc4ccc(OC)cc4nc3o2)cc1,-4,32,194,-1,56*,45
O=C(COc1ccccc1)Nc1nc(-c2ccc(S(=O)(=O)N3CCOCC3)cc2)cs1,-5,12,328*[fluorescence artefact?],0,19,21
O=C(/C=C/c1ccc([N+](=O)[O-])cc1)NCC1CCCO1 (stereo not given),.,.,.,1,.,.
CCOc1ccccc1N(C(=O)c1snc(C(N)=O)c1N)C(C(=O)NCCC(C)C)c1ccco1 (stereo not given),-10,8,90,5.3*,0,-11
SMILES,MRP resist rev,Smad3 inh,ERa SRC1 pot,MRP1 act,ERa coact inh,ERb SRC1 inh
CC(/C=N/NC(=O)c1c(Br)cnn1C)=C\c1ccccc1,.,.,.,1,.,.
CCOC(=O)c1c(NC(=O)CSc2nnc(-c3cccnc3)o2)sc(C(C)=O)c1C,-8,-9,204*[fluorescence artefact?],-1,20,16
COc1ccccc1C(=O)N1CCN(c2ccccn2)CC1,5,-2,114,-2,1,-2
Cc1nnc(NC(=O)COc2ccccc2)s1,1,8,94,5.1*,-10,7
C=CCn1c(SCC(=O)Nc2ccc(C(=O)OCC)cc2)nnc1-c1cccs1,10,i,755*[fluorescence artefact?],-4,-45,10
COCC(=O)Nc1nc2ccc(C)cc2s1,8,6,98,0,-8,-14
Nc1ccc(N(S(=O)(=O)c2ccccc2)S(=O)(=O)c2ccccc2)c(Cl)c1,.,87*,.,.,.,.
